Among all 290,000 compounds or so, about 160 (0.055%) were called active. What follows is part of a selection rich in actives, with near analogues and random picks from the rest. Values without a mark were called inactive. Rule as the data show it: active = inhibition above about 50%; inactive = the rest.
Each molecule was assayed against Tyrosine-protein phosphatase non-receptor type 22 (Homo sapiens) (UniProt Q9Y2R2) (assay: PTPN22 lymphoid phosphatase activity blockers – biochemical, fluorescence intensity, uHTS (AID 1779;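 also: plate controls were vehicle with enzyme for no effect and no enzyme for full effect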)). Details: recombinant LYP phosphatase, at 11.5 µM, stronger effect = higher value.
Tyrosine-protein phosphatase non-receptor type 22 (Homo sapiens), sequence (Q9Y2R2 whole entry, looked up): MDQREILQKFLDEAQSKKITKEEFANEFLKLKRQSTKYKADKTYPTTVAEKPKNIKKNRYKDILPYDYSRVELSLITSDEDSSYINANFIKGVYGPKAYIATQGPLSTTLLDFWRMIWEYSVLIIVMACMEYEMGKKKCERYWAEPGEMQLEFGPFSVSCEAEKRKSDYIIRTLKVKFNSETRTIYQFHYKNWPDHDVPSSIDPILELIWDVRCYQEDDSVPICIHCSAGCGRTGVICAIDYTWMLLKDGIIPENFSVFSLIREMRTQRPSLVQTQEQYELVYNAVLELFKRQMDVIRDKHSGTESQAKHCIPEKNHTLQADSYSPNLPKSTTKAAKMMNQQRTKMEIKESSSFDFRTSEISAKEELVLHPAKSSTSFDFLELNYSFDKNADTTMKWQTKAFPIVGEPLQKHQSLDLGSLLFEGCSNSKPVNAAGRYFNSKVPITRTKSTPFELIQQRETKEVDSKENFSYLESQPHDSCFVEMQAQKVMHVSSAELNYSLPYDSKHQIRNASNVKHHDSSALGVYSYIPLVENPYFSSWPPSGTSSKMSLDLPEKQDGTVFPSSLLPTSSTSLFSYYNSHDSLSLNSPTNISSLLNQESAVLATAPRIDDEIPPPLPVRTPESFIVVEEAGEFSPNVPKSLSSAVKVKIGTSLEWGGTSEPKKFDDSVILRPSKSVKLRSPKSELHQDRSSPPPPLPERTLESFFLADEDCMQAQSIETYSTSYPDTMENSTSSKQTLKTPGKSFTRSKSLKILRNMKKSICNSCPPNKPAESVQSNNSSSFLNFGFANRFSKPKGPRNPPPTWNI

Structure (SMILES) | inhibition
O=C(O)c1ccccc1NC(=O)c1cc(-c2ccccc2)nc2ccccc12 | -12.6%
COc1ccc(-c2cc(C(=O)NCCc3ccc(S(N)(=O)=O)cc3)c3ccccc3n2)cc1 | -2.5%
COCCN(C(=O)COC(=O)c1cccc2ccccc12)c1c(N)n(Cc2ccccc2)c(=O)[nH]c1=O | -10.3%
Cn1nc(C(C)(C)C)cc1NC(=O)Nc1ccc(Cl)cc1 | 0%
O=C(Nc1nccs1)c1ccc(S(=O)(=O)NCC2CCCCC2)cc1 | 9.6%
COc1ccccc1CNC(=O)CCC(=O)N1CCOc2ccc(C)cc21 | -4.7%
COc1ccccc1CC(NC(C)=O)C(=O)NC1CCN(C(=O)Nc2ccc(F)cc2)CC1 (stereo not given) | -8%
CCCc1cc(C(=O)NC2CCCN(Cc3ccccc3F)C2)no1 (stereo not given) | -1.5%
O=C(CNC(=O)c1ccc(Cl)cc1)NCC(F)(F)F | 68.8% (active)
CC(Oc1ccc([N+](=O)[O-])cc1Cl)C(=O)Nc1ccc(C(N)=O)cc1 (stereo not given) | -5.5%
Cc1ccc(CNC(=O)c2cncc(Br)c2)cc1 | -2.9%
CC(NC(=O)CN1CCN(c2ccccc2F)CC1)c1ccccc1 (stereo not given) | -13%
O=C1C=C(NCc2ccccc2)CCC1 | -5.3%
O=c1c(Cc2ccc(F)cc2)c(O)ccn1C1CC1 | -9%
CCCc1cc(-c2n[nH]c(=S)n2CC)cs1 | -1.3%
COC(=O)CSCC(=O)Nc1nnc(-c2cccc(C)c2)s1 | 5%
Cc1ccc(OCC(=O)N/N=C\c2ccco2)c(C)c1 | 51.3% (active)
C[C@H](NC(=O)Nc1cccc(C(F)(F)F)c1)C(=O)O | -5.3%
CCn1cc(CNC(=O)c2cccc([N+](=O)[O-])c2)cn1 | -11.2%
C#CCOc1ccc(/C=N/NC(=O)c2cccnc2)cc1OCC | 1.2%

Structure (SMILES) | inhibition
Cc1cccc(-n2cc(CN3CCN(C(=O)c4ncn[nH]4)CC3)c(-c3cccc(F)c3)n2)c1 | 56.5% (active)
Cc1cc(/C=N/n2cnnc2)c(O)c([N+](=O)[O-])c1 | -3.1%
CCOc1ccc(Cl)cc1/C=N/NC(=O)c1ccccc1 | -4.5%
CN(C)S(=O)(=O)N1CCc2ccc(NC(=O)C3CCCO3)cc2C1 (stereo not given) | -10.7%
CC(=O)N(CC(=O)O)c1ccccc1 | -0.7%
Cc1ccc(C)c(CN2C(=O)COc3ccc(C(=O)c4ccccc4C(=O)O)cc32)c1 | 57.9% (active)
CC(=O)c1cccc(NC(=O)NC(C)c2ccc3c(c2)OCO3)c1 (stereo not given) | -12.5%
Cc1ccc(OCC(=O)N/N=C/c2ccco2)cc1 | -5.1%
CCn1c(SCC(=O)N/N=C(/C)c2ccncc2)nc2ccccc21 | -6.6%
CC(=O)N1CCc2c(sc3c2c(=O)n(-c2ccccc2)c(=O)n3CC(=O)NCC2CCCO2)C1 (stereo not given) | -11%
Cc1c(-n2c(=S)[nH]c3ccccc3c2=O)c(=O)n(-c2ccccc2)n1C | -7.5%
COc1ccc(OC(C)C(=O)N2CC(C)OC(C)C2)cc1 (stereo not given) | 63.6% (active)
C=CCSc1nc2sc(-c3ccccc3)cc2c(=O)n1N | -7.2%
COc1ccc2c(-c3ccccc3)cc(N3CCOCC3)nc2c1 | 72.7% (active)
Cc1cccc(NC(=O)Nc2cccc(C)n2)n1 | -5.9%
CNc1nc(N)nc(-c2cc(Cl)ccc2OC)n1 | -4%
COC(=O)CCCC1=CC2=C(c3ccccc3)C(=O)C(C)(OC(=O)C3CCCC3)C(=O)C2=CN1CC1CC1 (stereo not given) | -6.7%
COc1cccc(N(C(=O)Cn2nnc(-c3ccc(Cl)cc3)n2)C(C(=O)NCC2CCCO2)c2ccc(C)cc2)c1 (stereo not given) | -1.9%
O=C(CN1C(=O)CSc2ccccc21)Nc1ccccc1C(=O)N1CCOCC1 | -0.4%
CCC(C)[C@H](NC(=O)[C@@H]1CSC2c3ccccc3C(=O)N21)C(=O)NCC1CCCO1 (stereo not given in full) | -11.5%

Structure (SMILES) | inhibition
COc1ccc(CNC(=O)c2cc(-c3cc(C)cc(C)c3O)n[nH]2)cc1 | 4%
COc1ccc(C(C(=O)NC2CCCC2)N2CCc3ccccc32)cc1 (stereo not given) | 88.2% (active)
Cc1cc(C)cc(OCC(=O)N/N=C\c2cn(C)nc2C)c1 | 76.1% (active)
O=C(NCc1ccncc1)c1cncc(Br)c1 | -9.5%
C=CCn1c(C)cc(C(=O)CN2NS(=O)(=O)c3ccccc3C2=O)c1C | -3.8%
CCCOc1ccc(CN2CCOCC2)cc1OC | -8%
CN1CCN(S(=O)(=O)c2ccc3ccccc3c2)CC1 | -4.3%
O=C(c1cccs1)N1CCCC1 | -12%
CCCCCOc1ccc(CN2CCOCC2)cc1Cl | 50.2% (active)
Cc1ccc2c(c1)N(C(=O)CCC(=O)NCc1cccc(Cl)c1)CC(C)O2 (stereo not given) | -4%
COc1cc(/C=C2\SC(=O)N(Cc3ccc(F)cc3)C2=O)cc([N+](=O)[O-])c1O | 0.7%
Cc1ccc(C(=O)O)cc1NC(=O)c1ccc2c(c1)C(=O)N(c1ccc([N+](=O)[O-])cc1)C2=O | 50.3% (active)
CN1CCN(S(=O)(=O)c2cccc(C(=O)NCCOc3ccccc3F)c2)CC1 | -15.4%
CC1=NN(C(=O)c2ccc(Cn3ccc([N+](=O)[O-])n3)cc2)C(O)(C(F)(F)F)C1 (stereo not given) | 63.4% (active)
CC(=O)c1ccc(N2CCN(C(=O)CCN3C(=S)NC(C)(C)CC3C)CC2)cc1 (stereo not given) | 1%
CCNC(=S)N/N=C(\C)c1ccc2ccccc2c1OC(F)F | 4%
O=C(O)c1cccc(NC(=O)c2ccc3c(c2)C(=O)N(c2cccc([N+](=O)[O-])c2)C3=O)c1 | -2%
CCC(=O)Nc1ccc(/C(C)=N/NC(=O)c2c(-c3ccccc3Cl)noc2C)cc1 | -2.5%
O=C1/C(=C2\C(=O)N(Cc3ccc(F)cc3)c3ccccc32)SC(=S)N1CCS(=O)(=O)O | -1.2%
CCN(CC)CCCNC(=O)Cn1ncn2cccc2c1=O | -3.9%

From PubChem BioAssay AID1779 (Sanford-Burnham Center for Chemical Genomics, 2009)
